# Compound activity (PubChem)
# This is a sample that favours compounds with a hit; in the whole collection about 5.7% have one here.
# JMJD2E inh: blocks human JMJD2E demethylase activity. B2RXH2. JMJD2E catalytic domain, FDH-coupled NADH fluorescence (FDH is formaldehyde dehydrogenase). Potency, µM (top dose mostly 57.1 µM), usual class: inhibitors. 1.6% of 230,000 active; active = well fitted inhibition curve with a large enough effect, not every such curve was filed as active; inconclusive = small, poorly fitted or top-dose-only effect, or another doubt; inactive = no such curve, though single readings can be large or run the other way; also: nearly all actives have a fitted effect of over 50% in size
# Target sequence (B2RXH2 1-337 limits assumed): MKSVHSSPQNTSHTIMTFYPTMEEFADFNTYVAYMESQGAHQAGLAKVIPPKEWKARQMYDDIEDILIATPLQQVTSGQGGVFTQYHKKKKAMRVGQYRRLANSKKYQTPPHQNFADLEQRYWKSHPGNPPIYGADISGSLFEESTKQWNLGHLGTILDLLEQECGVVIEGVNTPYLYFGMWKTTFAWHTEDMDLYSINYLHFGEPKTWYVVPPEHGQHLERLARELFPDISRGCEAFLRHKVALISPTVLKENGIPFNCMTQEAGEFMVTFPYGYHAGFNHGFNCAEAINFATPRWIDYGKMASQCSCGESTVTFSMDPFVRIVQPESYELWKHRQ
# L3MBTL1 block: L3MBTL1 (human) inhibition; 0.66% of 230,000 active; AlphaScreen L3MBTL1–H3K9me1 peptide binding; Q9Y468; Potency, µM (titrated, usually from 57.1 µM), usual class: inhibitors; AID 485360; also: nearly all actives have a fitted effect of over 60% in size
#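 AlphaScreen proximity signal between nickel-chelate acceptor and streptavidin donor beads (final 10 ug/mL) reports binding of 50 nM L3MBTL1 to 75 nM biotin-H3 K9me1 peptide; complex incubated with compounds 30 min at room temperature; cefsulodin titration as control.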
# JMJD2A Tudor: inhibitors of human JMJD2A Tudor domain; O75164; AlphaScreen JMJD2A-Tudor / H3K4me3 peptide binding; Potency, µM (top dose mostly 114 µM), actives largely listed as inhibitors; 4.4% of 390,000 active; AID 504339; also: nearly all actives have a fitted effect of over 50% in size
# BAZ2B block: BAZ2B (human) inhibition | Q9UIF8 | AlphaScreen BAZ2B-H3K14Ac peptide displacement | Potency, µM (series often up to 114 µM), actives largely listed as inhibitors | 4.4% of 360,000 active | AID 504333; also: nearly all actives have a fitted effect of over 60% in size
#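 Compounds, titrated to a top concentration of 110 uM, were incubated 30 min at room temperature with preformed BAZ2B/acetyl-K14 H3 peptide complex (50 nM each). Proximity signal was measured by AlphaScreen after 20 min with beads.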
# HP1b binding inh: inhibitors of HP1-beta chromodomain binding to methylated histone tails. P83916. AlphaScreen HP1-beta / biotin-H3K9me3 peptide binding. Potency, µM (doses to about 114 µM), actives largely listed as inhibitors. 0.56% of 390,000 active; also: nearly all actives have a fitted effect of over 70% in size
# Target sequence (P83916 whole entry, looked up): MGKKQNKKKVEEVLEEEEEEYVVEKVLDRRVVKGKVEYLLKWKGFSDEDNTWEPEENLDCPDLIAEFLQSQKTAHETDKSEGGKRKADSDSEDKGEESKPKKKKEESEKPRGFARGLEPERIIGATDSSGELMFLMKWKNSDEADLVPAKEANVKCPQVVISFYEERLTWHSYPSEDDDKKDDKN
#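 Compound inhibition of the preformed complex between 50 nM HP1-beta and 50 nM biotinylated H3K9me3 peptide was read by AlphaScreen. Buffer was PBS pH 7.4 with 0.01% Tween-20. Incubations ran 30 min at room temperature, with 10 ug/mL donor/acceptor beads.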
# PI5P4K alpha inh: PI5P4K alpha (human) kinase inhibition; P48426; PI5P4Kalpha enzyme, ADP-Glo luminescence, 60 min; active compounds read low; max response, %; 1.2% of 330,000 active; AID 652105; active = max response of -50% or lower; inconclusive = between -30% and -50%; inactive = -30% or higher; also: value at the top dose of about 77 µM
#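 Luminescence from ADP-Glo served as readout of PI5P4Kalpha activity in a qHTS format. Reaction: enzyme, substrate, compound, ATP at 5 microM final, 60 min at RT.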
# Numbers stand for hits; i = inactive; ? = inconclusive; nt = not tested or not shown; [ ] = dose if it differs, or a comment. Unless noted, calls follow the shape of the dose curve; as a rule, active = well fitted inhibition curve with a large enough effect; inconclusive = small, poorly fitted or top-dose-only effect; inactive = no such curve, though single readings can be large or run the other way.
SMILES,JMJD2E inh,L3MBTL1 block,JMJD2A Tudor,BAZ2B block,HP1b binding inh,PI5P4K alpha inh
CCOC(=O)c1sc(=NC(=O)c2ccc(C)c(C)c2)n(C)c1C,?,nt,20µM,i,i,i
COc1ccc(C2=NCC(=O)N(CC(=O)NCc3ccco3)c3sc4c(c32)CCCC4)cc1,i,i,?,?,?,nt
O=c1oc2cccnc2n1CCS(=O)(=O)c1ccc(F)cc1,?,nt,i,i,i,i
CCN(CC)C(=O)c1ccc2c(c1)C1C=CCC1C(C(=O)O)N2 (stereo unspecified),nt,nt,11µM,25µM,28µM,?
C/C=C1/C[C@@H](C)[C@](O)(CO)C(=O)OCC2=CCN3CC[C@@H](OC1=O)C23 (stereo partly specified),i,nt,nt,nt,nt,nt
CCOC(=O)COc1ccc(/C=C2\C(=O)NC(=S)N(c3ccc(OC)cc3)C2=O)cc1OC,nt,nt,35µM,?,i,-56
COc1ccc(C(=O)Nc2nnc(S(=O)(=O)N(CC(C)C)c3ccc(C)cc3)s2)cc1OC,nt,nt,i,i,i,nt
Cc1ccc2c(c1)C1CN(C)CCC1N2C(=O)Nc1ccc(Cl)cc1 (stereo unspecified),i,i,i,i,i,nt
CC(=O)OC1CC2C(C)(C)C(=O)C=C[C@]2(C)C2CC[C@]3(C)C(=CC(=O)OC3c3ccoc3)[C@]12C (stereo partly specified),i,nt,nt,nt,nt,nt
CCN(CC)c1ccc(CNc2nc3ccccc3n2C)cc1,i,nt,?,45µM,i,i
CCOc1ccc(CCNC(=O)c2cc3c(-c4ccc(OC)c(OC)c4)nn(C)c3s2)cc1OCC,nt,nt,?,nt,i,nt
Cc1cccc(CN2CCN(c3ccc(Cl)cc3)CC2)c1,22µM,i,22µM,50µM,?,i
COc1ccc(C(=O)C23CN4CN(CN(C4)C2)C3)cc1,i,nt,i,i,i,i
CC(C)COC(=O)OCN1C(=O)CN(CCN2CC(=O)N(COC(=O)OCC(C)C)C(=O)C2)CC1=O,i,i,i,i,i,i
COC(=O)CCCCC1SCC(NC(=O)c2ccccc2)C1Cl (stereo unspecified),i,i,i,79.4µM,i,i
O=C(/C=C\c1ccc(Cl)cc1)N[C@@]12CCC(=O)[C@@H]3Oc4c(O)ccc5c4[C@@]31CCN(CC1CC1)[C@@H]2C5,i,nt,nt,nt,nt,nt
COc1ccc(C(=O)C(C)(C)NO)cc1,?,i,50µM,?,?,i
CC(C)c1ccc(Oc2cccc3c2S(=O)(=O)N(C2CCCC2)CC(COCc2ccccc2)O3)cc1 (stereo unspecified),nt,nt,i,nt,i,i
CC(C)c1ccc(CNC(=O)c2ccc(N3CCCC3)c(NC(=O)NCc3ccccc3)c2)cc1,nt,nt,i,?,i,nt
COc1ccccc1N=c1scc(-c2ccc(S(=O)(=O)N3CCCC3)cc2)n1C,nt,nt,?,8.9µM,?,nt
Cc1ccc(NC(=O)Cn2cc(C(=O)c3ccccc3)c3ccccc32)cc1,nt,nt,40µM,i,i,nt
C[N+]1(C)CCO[C@](O)(c2ccc(-c3ccc([C@]4(O)C[N+](C)(C)CCO4)cc3)cc2)C1,i,nt,nt,nt,nt,nt
COc1ccc(CNCCc2ccc(Cl)cc2)c(OC)c1OC,nt,i,32µM,?,?,i
CCCc1cc2c(n1Cc1cccc(Cl)c1)C(C)C1CN(C(=O)c3ccccc3)C(C)(C(=O)OC)C21 (stereo unspecified),i,nt,nt,nt,nt,nt
COC1C(O)C(C)O[C@H](OC2CC[C@@]3(C=O)C4CC[C@]5(C)C(C6=CC(=O)OC6)CC[C@@]5(O)C4CC[C@@H]3C2)C1O (stereo partly specified),i,nt,nt,nt,nt,nt
SMILES,JMJD2E inh,L3MBTL1 block,JMJD2A Tudor,BAZ2B block,HP1b binding inh,PI5P4K alpha inh
COc1cc(CN2CCc3nc(N4CCN(c5ncccn5)CC4)ncc3C2)cc(OC)c1OC,nt,nt,50.1µM,44.7µM,i,nt
COc1ccccc1CNCCc1ccc(F)cc1,nt,nt,32µM,50µM,?,i
Cc1ccc2c(c1Cl)NC(C(=O)O)C1CC(Sc3ccccc3[N+](=O)[O-])C(Cl)C21 (stereo unspecified),i,nt,56µM,14µM,?,?
COc1cc(/C=C2/C(=O)NC(=O)N(c3ccc(C)cc3)C2=O)cc(OC)c1OC,?,i,i,i,i,i
Cc1cccc(N2C(=O)/C(=C/c3ccc(N4CCN(C)CC4)o3)C(=O)NC2=S)c1C,i,i,?,i,i,i
CC(C)(O)[C@@H]1[C@H]2OC(=O)[C@@H]1[C@]1(O)C[C@H]3O[C@]34C(=O)O[C@H]2[C@@]14C (tested in a mixture with another compound),i,nt,nt,nt,nt,nt
O=C1NC(=O)N(c2ccccc2)C(=O)/C1=C\c1ccc([N+](=O)[O-])o1,?,3.16µM,nt,39.8µM,nt,nt
Cc1cc(C)c(-n2c(O)c(/C=N/NC(=O)c3ccncc3)c(=O)[nH]c2=O)c(C)c1,14µM,i,?,i,i,i
COc1cc(CN2CCc3nc(N4CCN(c5ccccn5)CC4)ncc3C2)cc(OC)c1OC,nt,nt,79.4µM,50.1µM,?,nt
